Experimental data: PubChem BioAssay
The source made the active and inactive calls.

Experiments:
[1] = test system: PRMT1 (protein arginine N-methyltransferase 1); assay: small molecules binding arginine methyltransferase PRMT1 – biochemical, small-molecule microarray, 635 nm fluorescence, primary screen (AID 1088); details: higher = more signal;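 also: binding of Prmt1 protein to compounds spotted on small-molecule microarray slides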
[2] = growth effects on S. cerevisiae YJM789 – YJM789 clinical isolate, OD600, 24 h, basal, primary screen (AID 1089); details: higher = more signal, called active from +8 up or from −8 down;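 also: growth of clinical yeast isolate S. cerevisiae YJM 789 seeded 1000 cells per well; test concentration not given here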
[3] = S. pombe growth modifiers, basal conditions – strain 972, OD600, 24 h, no modulator, primary screen (AID 1090);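 also: basal condition with compound alone and no growth modifier present; test concentration not given here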; details: S. pombe 972 growth, higher = more signal, called active from +8 up or from −8 down
[4] = budding yeast growth modifiers under rapamycin – strain BY4716, OD600, 96 h, primary screen (AID 1091); also: test concentration not given here; details: S. cerevisiae BY4716 + rapamycin, higher = more signal, called active from +8 up or from −8 down
[5] = target: Torsin-1A-interacting protein 2 (Homo sapiens) (UniProt Q8NFQ8); assay: small molecules binding lysate-expressed LULL1 – cell lysate, human LULL1 lysate, 635/667 nm fluorescence, primary screen (AID 1092); details: small-molecule microarray, hLULL1 lysate binding, 635 nm fluorescence; higher = more signal;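 also: probe is lysate of COS7 cells overexpressing human LULL1; score merges per-feature 667 nm fluorescence with signal-to-noise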
Sequence of Torsin-1A-interacting protein 2 (Homo sapiens) (Q8NFQ8 whole entry, looked up): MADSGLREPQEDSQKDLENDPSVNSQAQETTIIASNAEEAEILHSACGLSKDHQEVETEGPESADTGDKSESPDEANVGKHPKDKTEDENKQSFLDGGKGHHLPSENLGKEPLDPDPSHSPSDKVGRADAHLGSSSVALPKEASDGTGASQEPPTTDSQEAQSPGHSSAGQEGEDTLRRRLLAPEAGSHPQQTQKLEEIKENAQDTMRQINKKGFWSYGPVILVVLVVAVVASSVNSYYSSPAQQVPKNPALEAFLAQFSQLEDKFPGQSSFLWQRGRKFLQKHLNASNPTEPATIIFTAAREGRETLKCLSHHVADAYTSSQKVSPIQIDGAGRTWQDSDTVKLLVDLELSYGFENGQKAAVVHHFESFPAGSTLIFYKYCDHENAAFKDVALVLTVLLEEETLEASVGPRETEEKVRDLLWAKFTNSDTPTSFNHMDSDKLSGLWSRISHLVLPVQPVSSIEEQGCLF

[6] = optical density change of DRC41 E. coli – strain DRC41, OD650, 24 h, E. coli filamentation project, primary screen (AID 1093);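 also: MC1000 strain lacking acrAB efflux and sulA so SOS filamentation is blocked; test concentration not given here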; details: E. coli DRC41 growth, higher = more signal, called active from +8 up or from −8 down
[7] = probe aLefty2 binding to arrayed compounds – biochemical, biotinylated probe, 635/667 nm fluorescence, primary screen (AID 1094); details: small-molecule microarray, higher = more signal;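 also: score merges spot fluorescence near 667 nm with spot signal-to-noise ratio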
[8] = test system: Noggin (protein binding on small-molecule microarray); assay: small molecules binding Noggin protein – biochemical, 635/667 nm fluorescence, primary screen (AID 1095); details: 635 nm fluorescence, higher = more signal;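 also: score merges 667 nm feature fluorescence with signal to noise over triplicate slides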
[9] = target: Neurogenic locus notch homolog protein 3 (Homo sapiens) (UniProt Q9UM47); assay: small molecules binding NOTCH3 protein – biochemical, 635/667 nm fluorescence, primary screen (AID 1096); details: small-molecule microarray, 635 nm fluorescence, higher = more signal
Sequence of Neurogenic locus notch homolog protein 3 (Homo sapiens) (Q9UM47 whole entry, looked up): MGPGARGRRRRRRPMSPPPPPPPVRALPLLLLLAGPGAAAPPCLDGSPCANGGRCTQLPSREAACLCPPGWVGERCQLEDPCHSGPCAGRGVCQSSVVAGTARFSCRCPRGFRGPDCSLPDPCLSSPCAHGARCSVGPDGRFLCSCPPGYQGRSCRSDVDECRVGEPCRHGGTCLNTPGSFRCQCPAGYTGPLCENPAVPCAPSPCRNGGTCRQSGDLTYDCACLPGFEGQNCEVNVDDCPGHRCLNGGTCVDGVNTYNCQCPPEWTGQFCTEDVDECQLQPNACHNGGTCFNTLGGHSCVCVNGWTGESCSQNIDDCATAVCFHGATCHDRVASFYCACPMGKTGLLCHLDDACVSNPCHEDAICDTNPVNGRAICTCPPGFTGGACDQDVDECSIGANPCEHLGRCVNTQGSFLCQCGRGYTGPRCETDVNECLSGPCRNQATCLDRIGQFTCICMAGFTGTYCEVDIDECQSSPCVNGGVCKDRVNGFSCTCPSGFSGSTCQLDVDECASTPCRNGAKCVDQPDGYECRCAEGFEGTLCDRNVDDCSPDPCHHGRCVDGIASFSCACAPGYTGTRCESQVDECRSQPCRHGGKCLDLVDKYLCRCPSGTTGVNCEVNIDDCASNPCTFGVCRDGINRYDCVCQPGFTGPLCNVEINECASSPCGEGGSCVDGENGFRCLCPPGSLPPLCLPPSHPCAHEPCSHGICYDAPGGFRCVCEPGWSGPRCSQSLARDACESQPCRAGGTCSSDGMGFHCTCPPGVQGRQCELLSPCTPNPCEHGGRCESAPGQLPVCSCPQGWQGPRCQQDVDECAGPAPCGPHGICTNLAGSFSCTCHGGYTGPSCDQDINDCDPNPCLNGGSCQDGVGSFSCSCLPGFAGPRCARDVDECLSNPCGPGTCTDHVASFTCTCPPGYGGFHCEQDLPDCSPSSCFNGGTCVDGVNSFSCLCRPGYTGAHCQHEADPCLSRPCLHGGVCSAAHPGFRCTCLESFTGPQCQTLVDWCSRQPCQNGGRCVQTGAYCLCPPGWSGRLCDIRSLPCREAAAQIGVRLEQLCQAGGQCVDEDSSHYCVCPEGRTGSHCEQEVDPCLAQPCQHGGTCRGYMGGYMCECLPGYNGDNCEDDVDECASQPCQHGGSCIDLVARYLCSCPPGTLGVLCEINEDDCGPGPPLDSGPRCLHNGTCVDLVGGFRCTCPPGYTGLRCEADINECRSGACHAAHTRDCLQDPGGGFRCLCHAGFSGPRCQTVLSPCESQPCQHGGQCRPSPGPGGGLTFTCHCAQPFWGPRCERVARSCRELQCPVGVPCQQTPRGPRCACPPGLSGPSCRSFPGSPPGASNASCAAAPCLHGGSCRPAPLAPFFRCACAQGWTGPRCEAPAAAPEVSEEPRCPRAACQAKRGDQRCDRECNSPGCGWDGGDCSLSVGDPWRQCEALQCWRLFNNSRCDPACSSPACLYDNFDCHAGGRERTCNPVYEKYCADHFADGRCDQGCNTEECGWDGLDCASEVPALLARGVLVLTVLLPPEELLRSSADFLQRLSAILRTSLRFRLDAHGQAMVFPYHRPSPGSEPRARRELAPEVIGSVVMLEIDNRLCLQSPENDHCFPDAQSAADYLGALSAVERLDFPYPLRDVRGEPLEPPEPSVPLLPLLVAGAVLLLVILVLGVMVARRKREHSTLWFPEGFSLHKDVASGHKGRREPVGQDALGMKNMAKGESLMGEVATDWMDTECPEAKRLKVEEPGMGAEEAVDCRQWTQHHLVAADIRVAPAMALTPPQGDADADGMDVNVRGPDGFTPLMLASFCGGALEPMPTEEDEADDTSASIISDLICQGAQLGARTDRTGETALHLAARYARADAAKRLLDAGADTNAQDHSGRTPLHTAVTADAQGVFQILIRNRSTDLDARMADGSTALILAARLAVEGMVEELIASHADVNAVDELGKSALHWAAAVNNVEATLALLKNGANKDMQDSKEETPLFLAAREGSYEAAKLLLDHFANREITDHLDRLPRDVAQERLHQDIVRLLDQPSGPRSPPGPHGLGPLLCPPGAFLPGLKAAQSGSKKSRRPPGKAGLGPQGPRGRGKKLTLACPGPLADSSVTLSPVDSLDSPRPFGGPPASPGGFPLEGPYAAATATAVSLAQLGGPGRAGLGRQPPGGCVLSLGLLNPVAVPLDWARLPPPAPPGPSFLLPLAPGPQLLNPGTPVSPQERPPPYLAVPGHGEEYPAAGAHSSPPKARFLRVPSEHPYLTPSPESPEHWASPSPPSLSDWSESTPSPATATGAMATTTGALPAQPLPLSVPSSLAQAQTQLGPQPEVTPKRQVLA

[10] = probe aEGFR binding to arrayed compounds – biochemical, biotinylated probe, 635/667 nm fluorescence, primary screen (AID 1097); details: small-molecule microarray, higher = more signal;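 also: probe is a biotinylated anti-EGFR antibody binding compounds printed on slides; score combines fluorescence near 667 nm and signal to noise of each spot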

Row | SMILES | composite z-score [1] | z-score [2] | z-score [3] | z-score [4] | composite z-score [5] | z-score [6] | composite z-score [7] | composite z-score [8] | composite z-score [9] | composite z-score [10]
1 | COc1cc(Br)cc(C(O)C2C=CC3C(=O)N(C)C(=O)C3N2N2CCCCC2)c1OC (stereo not given) | -0.962 | 0.733 (inactive) | 1.13 (inactive) | 1.73 (inactive) | 1.49 | -1.54 (inactive) | 0.118 | -1.27 | -0.702 | 0.0122
2 | C=CCC(OC(C)=O)[C@@H]1[C@@H](N(Cc2ccc(-c3ccccc3)cc2)C(=O)c2ccc(-c3ccccc3)cc2)c2cc(OCCCO)ccc2N1C(=O)Cc1ccc2ccccc2c1 (stereo not given in full) | 0.758 | -0.609 (inactive) | -0.214 (inactive) | 0.218 (inactive) | 0.765 | -0.763 (inactive) | -0.119 | 0.233 | 0.3 | -0.17
3 | CC(C)N1C(=O)c2ccccc2[C@](C)(C(=O)NCCN2CCOCC2)[C@@H]1c1ccc(CO)cc1 | 1.2 | 0.608 (inactive) | 0.516 (inactive) | 0.511 (inactive) | 2.37 | -0.487 (inactive) | 0.0971 | 0.495 | 0.1 | -0.0152
4 | C=CCNC(=O)[C@@H]1[C@H]2C(=O)O[C@H](c3ccccc3)[C@H](c3ccccc3)N2[C@H](c2ccc(OCCO)cc2)[C@@]12C(=O)Nc1ccc(C#CCC(C(=O)OC)C(=O)OC)cc12 | 1.53 | 1.87 (inactive) | 2.03 (inactive) | 3.83 (inactive) | 3.04 | 1.92 (inactive) | 0.0869 | 1.31 | 0.981 | -0.0466
5 | COC(=O)[C@@]1(Cc2ccc(OC)cc2)[C@@H]2C(=CC(=O)[C@H]2CC(=O)C(=O)N2CCCC2)CN1C(=O)c1ccccc1 | -1.55 | 0.201 (inactive) | 0.097 (inactive) | 0.176 (inactive) | 2.99 | 0.355 (inactive) | 0.336 | 0.0255 | 0.735 | 0.386
6 | CCS[C@H]1[C@@H](C(=O)O)[C@H](c2ccc(C)cc2)N(S(=O)(=O)c2ccc(C)cc2)[C@@H]1CC | 0.811 | -0.406 (inactive) | 0.588 (inactive) | -0.0003 (inactive) | 3.26 | 0.401 (inactive) | 0.105 | -0.0193 | 1.11 | -0.0563
7 | O=C1c2ccccc2[C@](Cc2ccccc2I)(C(=O)NCCN2CCOCC2)[C@H](c2ccc(CO)cc2)N1Cc1ccccc1Cl | 1.55 | -0.747 (inactive) | -0.0063 (inactive) | -1.04 (inactive) | 2.45 | -0.116 (inactive) | 0.225 | 0.72 | 1.12 | 0.0523
8 | C=CC1(C(=O)OC)CC=C(C(=O)OC)CC1 (stereo not given) | 0.911 | -1.64 (inactive) | 0.358 (inactive) | -0.624 (inactive) | 0.531 | -0.487 (inactive) | -0.0449 | 0.533 | 0.57 | 0.0413
9 | C=CCOC(=O)[C@H]1[C@@H]2C(=O)O[C@@H](c3ccccc3)[C@@H](c3ccccc3)N2[C@@H](c2ccc(OCCOC(=O)[C@H]3C[C@H]4C(=O)N[C@@H](CCCCNC(C)=O)C(=O)N4[C@H]3c3ccc(O)cc3)cc2)[C@]12C(=O)Nc1ccc(I)cc12 | 1.57 | 1.12 (inactive) | -2.33 (inactive) | 1.75 (inactive) | 1.81 | -2.07 (inactive) | -0.0566 | 1.5 | 1.07 | -0.0088
10 | C=CCN1C(=O)[C@@]2(Cc3ccccc31)N=C(c1ccc(OCCCO)cc1)O[C@H]2c1ccccc1 | 1.54 | -1.95 (inactive) | -6.68 (inactive) | 2.77 (inactive) | 3.12 | 1.44 (inactive) | 0.352 | 0.638 | 1.11 | 0.122
11 | CC(C)N1C(=O)[C@@]2(Cc3ccccc31)c1ccccc1C(=O)N(Cc1ccccc1Cl)[C@H]2c1ccc(CO)cc1 | 0.477 | -1.05 (inactive) | -1.17 (inactive) | -2.86 (inactive) | -0.203 | -1.25 (inactive) | -0.153 | -0.665 | -0.942 | -0.152
12 | O=C(N1CCCCC1)[C@]1(Cc2ccccc2)N=C(c2ccc(OCCCO)cc2)O[C@@H]1c1ccccc1 | 1.28 | -0.425 (inactive) | -1.52 (inactive) | 3.64 (inactive) | 2.84 | -0.331 (inactive) | 0.18 | -0.281 | 0.586 | 0.303
13 | COc1ccc(C#Cc2ccc3c(c2)[C@]2(C(=O)N3)[C@H](C(=O)Nc3nc4ccccc4s3)[C@H]3C(=O)O[C@H](c4ccccc4)[C@H](c4ccccc4)N3[C@@H]2c2ccc(O)cc2)cc1 | 1.55 | 2.2 (inactive) | 0.98 (inactive) | 0.172 (inactive) | 3.26 | 0.943 (inactive) | -0.0353 | 1.82 | 1.02 | 0.398
14 | CC(C)N1C(=O)C[C@@](C(=O)NCC(F)(F)F)(c2ccc([N+](=O)[O-])cc2)[C@H]1c1ccc(CO)cc1 | 1.55 | -0.804 (inactive) | -1.63 (inactive) | -1.63 (inactive) | 3.32 | -0.29 (inactive) | -0.195 | 0.493 | 0.356 | -0.0987
15 | CCOC(=O)C[C@H]1[C@H](OC(=O)c2ccc(C(=O)c3ccccc3)cc2)[C@@H](NC(=O)c2ccccc2)c2cc(OCCCO)ccc2N1C(=O)Cc1ccc(OC)cc1 | 0.355 | 0.0572 (inactive) | -0.682 (inactive) | -0.0292 (inactive) | 0.84 | 0.0663 (inactive) | 0.0283 | 0.49 | 0.0805 | -0.142
16 | O=C1N(Cc2ccccc2)c2ccccc2[C@@H]2OC(c3ccc(OCCCO)cc3)=N[C@]12CCS(=O)(=O)c1ccccc1 | 1.5 | 0.805 (inactive) | 1.11 (inactive) | 7.05 (inactive) | 2.98 | 0.0515 (inactive) | 0.169 | 1.11 | 0.783 | 0.0248
17 | C[N+](C)(C)CCCCNC(=O)[C@@H]1C[C@@H]2C(=O)N[C@@H](Cc3ccccc3)C(=O)N2[C@@H]1c1cccc(OCCO)c1 | 0.402 | 0.534 (inactive) | -0.642 (inactive) | -1.14 (inactive) | 1.42 | 1.07 (inactive) | -0.0333 | 0.692 | -0.0417 | -0.169
18 | C=C(CCCC)/C(=C/C[C@H](OC(C)=O)c1ccccc1OCCO)c1cc(C(=O)OC)ccc1OC | -0.0836 | 0.556 (inactive) | -0.886 (inactive) | -0.24 (inactive) | 0.405 | 1.18 (inactive) | -0.171 | -0.035 | 0.212 | -0.126
19 | COC(=O)[C@]1(CCC(=O)OC(C)(C)C)N=C(c2ccc(OCCCO)cc2)O[C@@H]1c1ccccc1CN=[N+]=[N-] | 1.52 | 0.339 (inactive) | 0.419 (inactive) | 15.2 (active) | 2.07 | -0.511 (inactive) | 0.271 | -0.146 | 0.51 | 0.124
20 | COc1ccccc1CN1C(=O)c2ccccc2[C@@]2(Cc3ccccc3N(CC(C)C)C2=O)[C@@H]1c1ccc(CO)cc1 | 0.545 | -0.928 (inactive) | 0.189 (inactive) | -1.03 (inactive) | -0.359 | -0.0514 (inactive) | -0.122 | -0.19 | -0.285 | -0.127
21 | C=CC[C@]1(C(=O)NCCCOC)N=C(c2ccc(OCCCO)cc2)O[C@H]1c1ccccc1CN=[N+]=[N-] | 1.13 | -1.5 (inactive) | 0.998 (inactive) | -1.71 (inactive) | 3.15 | -0.483 (inactive) | 0.248 | 0.102 | 0.854 | 0.286
22 | CNS(=O)(=O)c1ccc(C)cc1 | 1.14 | -2.29 (inactive) | -2.38 (inactive) | -0.719 (inactive) | 0.283 | 2.55 (inactive) | -0.165 | 1.19 | 0.629 | -0.101
23 | O=C(NC1CC1)[C@@H]1c2ccccc2C(=O)N(Cc2ccccc2Cl)[C@H]1c1ccc(CO)cc1 | 1.54 | -2.17 (inactive) | -2.52 (inactive) | -1.66 (inactive) | 2.77 | 4.01 (inactive) | 0.161 | 1.02 | 1.11 | 0.0103
24 | COCCCNC(=O)[C@@H]1c2ccccc2C(=O)N(Cc2ccccc2Cl)[C@H]1c1ccc(CO)cc1 | 1.53 | -0.103 (inactive) | -0.329 (inactive) | -0.59 (inactive) | 2.26 | 2.55 (inactive) | -0.101 | 0.522 | 0.388 | -0.13
25 | COCCCNC(=O)[C@]1(CCC(=O)OC(C)(C)C)N=C(c2ccc(OCCCO)cc2)O[C@@H]1c1ccccc1CN=[N+]=[N-] | 1.54 | 0.15 (inactive) | 0.556 (inactive) | -0.78 (inactive) | 2.92 | -0.613 (inactive) | 0.0894 | 0.33 | 0.89 | -0.0315
26 | COCC(=C=CC[C@@H](O)c1cccc(OCCO)c1)C[C@@H](O)c1ccccn1 | 0.523 | 1.09 (inactive) | -0.416 (inactive) | -0.648 (inactive) | 1.12 | 0.257 (inactive) | -0.193 | 0.657 | 0.599 | -0.137
27 | COc1ccc(CCNC(=O)[C@@]2(Sc3ccc(C)cc3)CC(=O)N(C3Cc4ccccc4C3)[C@@H]2c2ccc(CO)cc2I)cc1 | 0.789 | 0.534 (inactive) | -2.75 (inactive) | 3.02 (inactive) | 1.99 | 0.171 (inactive) | 0.119 | -1.37 | -0.0239 | -0.172
28 | C=C(/C(=C/C[C@H](OC(C)=O)c1ccc(CO)o1)c1cc(C(=O)OC)ccc1OC)C(C)C | 0.57 | 1.02 (inactive) | -0.967 (inactive) | 0.0168 (inactive) | 0.381 | 0.865 (inactive) | -0.0485 | 0.58 | 0.368 | -0.0206
29 | COc1cc(C(O)C2C=CC3C(=O)NC(=O)C3N2Nc2ccccn2)cc(OC)c1OC (stereo not given) | 1.06 | 0.175 (inactive) | 1.15 (inactive) | 0.42 (inactive) | 3.09 | -1.19 (inactive) | 0.0624 | 0.0228 | 0.158 | 0.0954
